Results as given in the supplement of paper PMC12067093, “Discovery and optimisation of a covalent ligand for TRIM25 and its application to targeted protein ubiquitination” (Chemical Science, 2025).
Of roughly 21,000 targets only a part is listed; those with the largest changes were picked by preference.

Compound: Cc1cc(ccc1-c1ccccc1)C(=O)N1CCCN(CC1)C(=O)CCl [compound 10]
Test: probe-labelled cysteine peptide fold change vs DMSO (competition) (log2 fold change); higher = less target engagement (more negative = stronger competition)
Settings: THP-1, incubation time: 4 h
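Note: competitive profiling in live THP-1 cells: cysteine peptides tagged with an iodoacetamide desthiobiotin (IA-DTB) probe, intensity after compound treatment relative to DMSO-treated cells.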

Target	probe-labelled cysteine peptide fold change (10 µM)	probe-labelled cysteine peptide fold change (50 µM)
GFI1_Q99684_155_GAGLGLFCEPAPEPGHPAALYGPK (UniProt Q99684)	-0.225	1.62
HCK_P08631_241_LSVPCMSSK (UniProt P08631)	-0.0986	0.102
HK3_P52790_840_AAQLCGAGVAAVVEK (UniProt P52790)	0.169	-0.0558
GTF3C5_Q9Y5Q8_75_DPYCHPVCANR (UniProt Q9Y5Q8)	0.121	0.621
GPD1L_Q8N335_216_NIVAVGAGFCDGLR (UniProt Q8N335)	-0.0284	0.115
FLCN_Q8NFG4_215_VFEAEQFGCPQR (UniProt Q8NFG4)	-0.0204	-0.54
GNL1_P36915_365_YKDGVVTIGCVGFPNVGK (UniProt P36915)	-0.0143	-0.869
GEMIN5_Q8TEQ6_82_VSGFTFSHHPGQYNLCATSSDDGTVK (UniProt Q8TEQ6)	0.193	0.148
HAUS2_Q9NVX0_89_CHTLQSMNNHLEAVLK (UniProt Q9NVX0)	0.0751	-0.239
HELZ_P42694_101_AVLCCMQLK (UniProt P42694)	-0.198	-1.11
GATD3B_A0A0B4J2D5_176+177_EFHQAGKPIGLCCIAPVLAAK<|>GATD3A_P0DPI2_176+177_EFHQAGKPIGLCCIAPVLAAK (UniProt P0DPI2)	-1.14	-2.38
HDDC3_Q8N4P3_133_CTPEGWSEHR (UniProt Q8N4P3)	0.13	-0.00995
GCLM_P48507_35+46_CPSTHSEELHDCIQK (UniProt P48507)	-0.112	-0.843
GATD3B_A0A0B4J2D5_177_EFHQAGKPIGLCCIAPVLAAK<|>GATD3A_P0DPI2_177_EFHQAGKPIGLCCIAPVLAAK (UniProt P0DPI2)	-0.563	-1.98
FOS_P01100_204_EKLEFILAAHRPACK (UniProt P01100)	0.0955	1.53
FLAD1_Q8NFF5_338_LTLDSEEEGPLEECLAYLTAR (UniProt Q8NFF5)	-0.0485	0.177
GATM_P50440_131_KAVAEIEEMCNILK (UniProt P50440)	-0.0751	-0.22
GPX1_P07203_78_GLVVLGFPCNQFGHQENAKNEEILNSLK (UniProt P07203)	-0.208	-1.3
HLA-C_P04222_345+364_GGSCSQAASSNSAQGSDESLIACKA (UniProt P04222)	-0.638	-1.66

Target	probe-labelled cysteine peptide fold change (10 µM)	probe-labelled cysteine peptide fold change (50 µM)
GNB1_P62873_148+149_ELAGHTGYLSCCR (UniProt P62873)	-0.185	-0.407
GTF3A_Q92664_191_AHEGYVCQK (UniProt Q92664)	0.112	-0.151
GTPBP3_Q969Y2_188_QLDGELGHLCR (UniProt Q969Y2)	-0.0966	-0.00935
GFM2_Q969S9_248_LLWNCNSNDGK (UniProt Q969S9)	-0.353	-0.937
HDHD3_Q9BSH5_109_DFSHPCTWQVLDGAEDTLR (UniProt Q9BSH5)	-0.47	-1.92
FKBP3_Q00688_133_KGDVVHCWYTGTLQDGTVFDTNIQTSAK (UniProt Q00688)	0.106	-0.0529
GRHPR_Q9UBQ7_288_NCVILPHIGSATHR (UniProt Q9UBQ7)	0.293	0.0427
HDAC5_Q9UQL6_982_CFGHLTR (UniProt Q9UQL6)	0.138	-0.104
GPC4_O75487_341_VFQGCGPPK (UniProt O75487)	-0.24	-0.0603
GSDMD_P57764_38_RVVQELDHGGEFIPVTSLQSSTGFQPYCLVVR (UniProt P57764)	0.275	-0.375
GATM_P50440_50_NSCAADDK (UniProt P50440)	-0.478	-1.27
GEMIN5_Q8TEQ6_1421_NEPEVEAEQPLCSSQSQCK (UniProt Q8TEQ6)	0.068	-0.124
GSTP1_P09211_102_DQQEAALVDMVNDGVEDLRCK (UniProt P09211)	0.0332	1.08
GOLGA4_Q13439_1085_ILLFGCEK (UniProt Q13439)	-0.11	0.095
HK3_P52790_190_CSGVEGQDVVQLLR (UniProt P52790)	0.199	-0.106
FHL2_Q14192_275_GFLTERDDILCPDCGK (UniProt Q14192)	0.0254	-0.163
GOLGA3_Q08378_769_LGELQGEAASREDTICLLQNEK (UniProt Q08378)	-0.084	-0.193
HEATR5A_Q86XA9_1635_QIICAAQEHVK (UniProt Q86XA9)	0.0658	0.171
